Each compound was assayed on DYRK1A. Settings: concentration: 1 μM, replicates: in singlicate; n = 1.
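Also: KINOMEscan kinase panel screen.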

Row | Structure (SMILES) | %Inh [%]
1 | COc1cccc(C2=C(Nc3cc(Cl)c(O)c(Cl)c3)C(=O)NC2=O)c1 [SB-390767] | 38
2 | Cc1ccccc1Cn1ccn2c(=O)cc(N3CCOCC3)nc12 [GSK2269905] | 16
3 | Fc1ccc(-c2nn3cccc(F)c3c2-c2ccncc2)cc1 [GW475620] | 7
4 | Cc1nccc(-c2c(-c3ccc(F)cc3)ncn2CCCN2CCOCC2)n1.Cl [SB-282975] | 17
5 | Cc1cccc2c(-c3ccncn3)c(-c3ccc(F)cc3)nn12 [GW515532] | 23
6 | COc1ccc(Nc2nccc(NCCNC(=O)Nc3cc(C)ccc3C)n2)cc1 [GSK1379899] | 18
7 | Nc1nccc(-c2c(-c3ccc(F)cc3)ncn2C2CCN(Cc3ccccc3)CC2)n1 [SB-219980] | 0
8 | CS(=O)(=O)Cc1ccc(Nc2nccc(-c3c(-c4cccc(NC(=O)C5CCCCC5)c4)nn4ncccc34)n2)cc1 [GSK350559] | 26
9 | Cc1ccc(NC(=O)Nc2ccc(Cl)c(C(F)(F)F)c2)cc1-c1ccc(C(=O)Nc2ccncc2)cc1 [GSK1398470] | 12
10 | O=c1cc(N2CCOCC2)nc2n(Cc3ccccc3F)ccn12 [GSK2297428] | 6
11 | O=C(Nc1n[nH]c2nc(-c3ccco3)c(Br)cc12)C1CCN(Cc2ccccc2)C1.O=C(O)[C@H](O)[C@@H](O)C(=O)O (stereo not shown) [SB-742034] | 22
12 | CCn1c(-c2c(N)noc2C)nc2cnccc21 [SB-737856] | 30
13 | Cn1cnc2c(N)ncnc21 [SKF-97623] | 0

From article PMC5540273 (PLoS ONE, 2017)
